# From PubChem BioAssay (NCATS)
# Results filed as inconclusive are left out. Active and inactive are the calls of the source. The call rests on the fitted dose curve; in most records, active means well fitted cell-killing curve with a large enough effect; inconclusive means small, poorly fitted or top-dose-only effect; inactive means flat fitted curve, though single readings scatter.
# Assay: qHTS of pediatric cancer cell lines to identify multiple opportunities for drug repurposing: Primary screen for DAOY cells (AID 1347090); further: nearly all actives have a fitted effect of over 55% in size
# Conditions: DAOY medulloblastoma viability, CellTiter-Glo luminescence, 48 h; series mostly up to 46 µM
# Text: Drug repurposing or repositioning has been offered as a strategy for drug development in oncology programs. This approach has special potential for childhood cancers and other rare or orphan diseases, where the expected return on new drug development has been a disincentive to pharmaceuticals.
# In this project we exploit the poly-pharmacology of drugs to discover new indications via phenotypic screening of a panel of 19 well-characterized cell lines derived from solid tumors seen in children and adolescents. The goal is to identify approved drugs with previously unrecognized anticancer properties that has the potential to reveal new mechanisms and biological processes involved in carcinogenesis or drug resistance. We employed a titration-based paradigm (quantitative high-throughput screening or qHTS), where all compounds were tested at multiple concentrations for their effect on cell viability. Concentration-response curves (CRCs) were derived directly from the primary screen, and both potency and efficacy values were used to identify compounds with robust bioactivity profiles. We screened the NIH Chemical Genomics Center (NCGC) Pharmaceutical Collection (NPC) and Mechanism Interrogation Plate (MIPE) small molecule collections of approved and investigational compounds against these cell lines; and measured metabolically active cells after 48 hours of compound treatment as a proxy for cell viability.
# Assay Submitter: Nathalia J. Martinez, National Center for Advancing Translational Sciences, National Institutes of Health, Rockville, MD, USA; email: natalia.martinez@nih.gov
# [1] Shen, M et al. Quantitative high-throughput phenotypic screening of pediatric cancer cell lines identifies multiple opportunities for drug repurposing. Oncotarget 2017 Dec 19;9(4):4758-4772. PMID 29435139.
# The cells were obtained from University of North Carolina (UNC), Pediatric Preclinical Testing Program (PPT), and Coriell Institute (CI).
# qHTS cell viability assay:
# Cells were assayed in growth media at a density of 500-1,000 cells/well. Five microliters of cells were dispensed into 1,536-well, white, solid-bottom, TC-treated plates (Greiner Bio One) using a multidrop dispenser and incubated at 37 degrees C, 5% CO2, under a humidified atmosphere for 5 hours. Twenty-three nanoliters of compounds and controls (neutral control DMSO or positive control bortezomib at final concentration of 2.3 µM) were subsequently transferred by Kalypsys pintool. For primary screens, the MIPE collection was tested at 11-point dilutions (final concentrations range from 0.78 nM to 46 µM) and the NPC collection at 8-point dilutions (final concentrations range from 0.59 nM to 46 µM). Compounds tested in follow-up screens were assayed at 11-point dilutions. Cells were incubated for 48 hours, followed by addition of 3 uL of CellTiter-Glo (Promega). After a 15 min incubation at room temperature, samples were analyzed for luminescence intensity using a ViewLux High-throughput CCD imager equipped with clear filters.
row,Compound,outcome
1,CC(=O)[C@@]1(O)CC[C@H]2[C@@H]3C[C@H](C)C4=CC(=O)C=C[C@]4(C)[C@@]3(F)[C@@H](O)C[C@@]21C,inactive
2,NS(=O)(=O)c1cc(-c2nn[nH]n2)c(NCc2cccs2)cc1Cl,inactive
3,CC1CCc2cc(F)cc3c(=O)c(C(=O)O)cn1c23 (stereo not given),inactive
4,OCCN1C[C@H](O)[C@@H](O)[C@H](O)[C@H]1CO,inactive
5,O=C(O)CNC(=O)c1ccccc1I,inactive
6,CCC(C)(CN(C)C)OC(=O)c1ccccc1 (stereo not given),inactive
7,COc1cc(O)cc(O)c1,inactive
8,CCN(CC)CCOC(=O)C(c1ccccc1)c1ccccc1,inactive
9,CC(=O)NS(=O)(=O)c1ccc(N)cc1,inactive
10,CC[N+](CC)(CC(=O)Nc1c(C)cccc1C)Cc1ccccc1,inactive
11,O=C(O)COC(=O)Cc1ccccc1Nc1c(Cl)cccc1Cl,inactive
12,CC(N)CCCC(C)(C)O (stereo not given),inactive
13,O=C(c1ccccc1)C(O)c1ccccc1 (stereo not given),inactive
14,Cc1ccc(S(=O)(=O)NC(=O)NC2CCCCC2)cc1,inactive
15,Cc1c(NC(C)C)c(=O)n(-c2ccccc2)n1C,inactive
16,O=C(O)c1ccccc1OP(=O)(O)O,inactive
17,CN1CCCN=C1COC(=O)C(O)(c1ccccc1)C1CCCCC1 (stereo not given),inactive
18,CC(=O)N1C[C@H](O)C[C@H]1C(=O)O,inactive
19,CC(C)CCOC(=O)c1ccc(N(C)C)cc1,inactive
20,CC[C@H](C)[C@H](N)C(=O)O,inactive

row,Compound,outcome
1,CC(=O)Oc1cccc(O)c1,inactive
2,Nc1ccc(S(=O)(=O)c2ccc(N)cc2)cc1,inactive
3,O=c1[nH]c2cc(C(F)(F)F)c(N3CCOCC3)cc2n(CP(=O)(O)O)c1=O,inactive
4,CCCNC(C)C(=O)Nc1c(C)csc1C(=O)OC (stereo not given),inactive
5,C=CCOc1ccccc1OCC(O)CNC(C)C (stereo not given),inactive
6,Cc1cccc(C)c1NC(=O)CC12CCCN1CCC2,inactive
7,O=C(Cn1ccnc1[N+](=O)[O-])NCCO,inactive
8,CCCCCCCCCCC(CO)CCCCCCCC (stereo not given),inactive
9,OC[C@@H](O)[C@@H](O)[C@H](O)[C@H](O)CO,inactive
10,CCN(CC)CCc1nc(-c2ccccc2)no1,inactive
11,NC(=O)N[C@@H](CCC(=O)O)C(=O)O,inactive
12,O=c1[nH]c(=O)n([C@H]2C[C@H](O)[C@@H](CO)O2)cc1I,inactive
13,COc1ccc(O)cc1,inactive
14,O=C(O)[C@@H]1[C@H]2C[C@H]3c4[nH]c5ccccc5c4CCN3C[C@@H]2CC[C@@H]1O,inactive
15,CCN1CC(CCN2CCOCC2)C(c2ccccc2)(c2ccccc2)C1=O (stereo not given),inactive
16,CCOc1ccc(C(=O)OCCN(CC)CC)cc1,inactive
17,NC(=O)CCCCC1CCSS1 (stereo not given),inactive
18,CO[C@@]1(NC(=O)C(C(=O)O)c2ccc(O)cc2)C(=O)N2C(C(=O)O)=C(CSc3nnnn3C)CO[C@@H]21 (stereo not given in full),inactive
19,C[C@]1(Cn2ccnn2)[C@H](C(=O)O)N2C(=O)C[C@H]2S1(=O)=O,inactive
20,Cc1c(NC(=O)c2cccnc2)c(=O)n(-c2ccccc2)n1C,inactive
